# Assay results taken from the supplement of paper PMC3334620.
# In all, about 33,000 sequences were measured (“E-score (-0.5 to 0.5)”: median about -0.0014, highest 2% from about 0.25 on). The entries come from a sample that favours the highest values as a whole.
# Molecular target: T1, Cad1 (UniProt P24813)
# T1 sequence: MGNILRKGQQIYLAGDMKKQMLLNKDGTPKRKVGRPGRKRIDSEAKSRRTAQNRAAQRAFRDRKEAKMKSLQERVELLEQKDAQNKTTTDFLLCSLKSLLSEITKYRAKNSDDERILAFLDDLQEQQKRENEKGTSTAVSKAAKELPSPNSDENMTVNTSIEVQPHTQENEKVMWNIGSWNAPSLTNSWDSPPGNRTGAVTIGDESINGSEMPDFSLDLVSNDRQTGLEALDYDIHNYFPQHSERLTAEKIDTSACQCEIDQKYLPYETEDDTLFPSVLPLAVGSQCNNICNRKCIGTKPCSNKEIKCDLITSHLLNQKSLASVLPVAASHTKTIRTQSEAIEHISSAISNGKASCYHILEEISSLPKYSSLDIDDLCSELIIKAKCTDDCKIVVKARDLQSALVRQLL
# Experiment: PBM E-score (8-mer binding enrichment) (E-score (-0.5 to 0.5)); higher = stronger / more preferred TF binding
# Details: protein concentration: 100 nM; construct: GST-full length
# Summary of the method: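 Universal all-10-mer Agilent arrays, fresh or stripped once, were converted to double-stranded form by primer extension. GST-tagged yeast transcription factors from PURExpress in vitro transcription/translation, full-length or DNA-binding domain only, were applied at about 100-200 nM and detected with fluorescent anti-GST. After masliner normalisation, the Universal PBM Analysis Suite scored each ungapped eight-base word together with its reverse complement by E-score.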
row,Sequence,PBM E-score
1,TGCGGCCA,-0.03
2,AACACAGC,0.281
3,CCAAATAC,0.013
4,GAACATAA,0.111
5,AACGTAGA,0.0503
6,CGTTATAA,0.163
7,AATCCACG,0.048
8,AAGTCGAC,0.256
9,ATGAGTAG,0.0743
10,ATTAGTGA,0.14
11,AAATCGAA,-0.156
12,TTCGACAA,0.0549
13,AGCAATCC,-0.214
14,CCTCCATC,-0.237
15,ACACCGCC,0.0284
16,CATAGCGC,0.26
17,ATGAGTAC,0.0206
18,GGGTGGCA,-0.124
19,CGAAGCTC,-0.231
20,GCGTTAGC,0.0751
21,CTATATAG,0.0376
22,AGTTGAGA,-0.0203
23,AATCGATT,0.198
24,CGATACAC,0.00183
25,ATTCATGA,0.0482
26,GATTTCTA,0.123

row,Sequence,PBM E-score
1,TCTTCAAA,-0.0389
2,ACTGATTC,-0.0134
3,GCGGGTAC,0.0345
4,AACAATAC,0.135
5,CAAGACAG,-0.0259
6,TATACTAA,0.107
7,GACGCTGA,0.0912
8,CATACTGA,0.103
9,ACGGATCA,0.215
10,ATAATCAG,0.225
11,GCAGAGGA,0.0638
12,AACATTAA,0.127
13,ACACCCGA,0.134
14,CGGGTTTA,-0.0209
15,GAACTTAA,0.116
16,GTATTAAC,-0.0392
17,GGCGCTAC,-0.214
18,ATTAGGGC,-0.0576
19,TCGTCTAA,-0.0389
20,AATAGCGC,0.269
21,AACCCCGC,-0.159
22,AATTATCA,0.266
23,GAACTATA,0.09
24,ATTGATTG,0.133
25,GCCAGGGA,-0.103
26,GGGACGAA,-0.108

row,Sequence,PBM E-score
1,ATGTTTCC,-0.00726
2,ATGATTAA,0.32
3,AAAATATT,0.192
4,CTTGTTAA,-0.0916
5,GGCTTCCC,-0.0469
6,ATAATTGA,0.149
7,ATGAGTAA,0.286
8,TACATATA,0.252
9,CACTAACC,0.0546
10,AACGGATG,-0.0154
11,ATTTGATC,-0.0183
12,ATTATGTC,0.181
13,ACGTGCGC,0.122
14,AATCGTGA,0.0886
15,CTACTACA,0.196
16,GATAACTA,0.1
17,GTTTACTA,0.195
18,GGTAACAA,0.261
19,CATCTCCA,0.09
20,AATTTGGG,0.0286
21,CGTCAAGC,-0.0629
22,GACGGAGA,0.038
23,CGTATTAA,0.0596
24,GATATATC,0.211
25,CAAATATC,0.261
26,AATAAAAG,0.0174

row,Sequence,PBM E-score
1,ATAGTGTA,0.0723
2,AATTTTGG,0.149
3,CTGACCAA,0.276
4,CGACGTTC,-0.265
5,AAATTCAC,0.0164
6,AAGTGCTA,-0.257
7,CGAAAAGC,-0.143
8,ACTCGAGA,-0.0156
9,AATCTCCC,-0.277
10,ACGAGACC,-0.00034
11,ATTCAATC,0.263
12,CATTAATC,0.153
13,ATACGTAA,0.2
14,CACAAATA,0.259
15,AGCGTGAG,-0.0272
16,ATTATTAC,0.0832
17,ATACTACC,0.0181
18,CACTAATA,0.183
19,ATAAATAG,0.121
20,CATGACAA,0.165
21,CTAATTAG,0.41
22,CAGCGCTC,0.153
23,CGAGACCA,-0.0428
24,ACGGAAAC,-0.0435
25,TCTGACAA,0.25
26,CTACATAA,-0.0789

row,Sequence,PBM E-score
1,TAAGCACA,0.295
2,ATTTTATG,0.255
3,CCCACCCC,0.0432
4,ACGTCCGA,-0.0154
5,CCGTAATC,0.143
6,CGCGCTAC,0.26
7,TTAATTAA,0.0562
8,CAATCGGA,0.259
9,AAACTAAA,0.141
10,ATGGTCCC,-0.189
11,AGCGAAGA,-0.118
12,GTTAATTA,0.23
13,TCTAATAA,0.0758
14,GAAGCCAA,-0.183
15,ACAAATAG,0.182
16,AATCATGG,0.048
17,GACCGATC,-0.128
18,ATGAACGC,0.252
19,AATCCGAA,-0.0355
20,TTACATAA,0.438
21,CTATAATA,-0.101
22,ATACTCTA,-0.0262
23,CTACTGCC,-0.162
24,AGACATAA,0.0308
25,GTATTAAA,0.0777
26,GACATGTA,0.0721

row,Sequence,PBM E-score
1,AATTTCCG,0.24
2,ACAGACAG,0.0659
3,ATTTCTCG,0.332
4,CCAGAGCA,-0.00085
5,ATTACTCC,0.0689
6,TTATTCAA,0.252
7,CACAGGAC,-0.0449
8,ATTATATG,0.211
9,TAACATAA,0.287
10,AAGAATGC,0.0333
11,ACACGAAT,0.0874
12,CAGCAACA,0.186
13,CTAACTGC,-0.0676
14,GGTCGACA,0.0882
15,CACTAATG,-0.0516
16,AGTCGGAA,0.0204
17,AATTTAAG,0.0522
18,AACGAGCA,-0.0102
19,CCCTTGGA,0.00683
20,TGAACTAA,-0.063
21,CAAACTAC,-0.0121
22,GTTCGGAA,0.174
23,AGGACGCG,-0.00704
24,TTAAACAA,-0.157
25,AAACGGAA,0.266
26,ATCGATTG,0.299

row,Sequence,PBM E-score
1,CAAATGGA,0.0716
2,ATGACAAG,0.127
3,ATATTATA,0.164
4,TAACTCGA,0.275
5,GATGACAC,0.0339
6,ACTGTAGC,-0.136
7,CGCGCACA,0.257
8,CTATATAC,0.27
9,GATTAACC,0.02
10,TATTAACA,0.25
11,TCATGTCA,0.139
12,ACTATATA,0.251
13,ACCACACC,-0.169
14,AAACGAAC,0.0751
15,ACGGAACA,0.0866
16,GCGGAGAC,0.267
17,CTTCAATC,-0.066
18,AACGGGGT,-0.13
19,ACCCGCGC,0.256
20,CCCACTCA,-0.193
21,GGCTGGTA,-0.18
22,CTATTACC,-0.0596
23,GCGCGCGA,0.265
24,TGTGAAAA,0.103
25,CCAGTTTC,-0.155
26,GATCGCGA,0.132

row,Sequence,PBM E-score
1,CAACCAAA,0.0894
2,ATTTGTAA,0.411
3,TCCACGGA,0.282
4,GTTGACTA,0.0212
5,CTTCCTAA,0.0434
6,ATGTTTTA,0.0134
7,ACTCGCGA,0.271
8,TCCGCTCA,-0.195
9,CCGGGTAG,0.00529
10,GACTTATA,0.214
11,CATCCGTC,-0.00289
12,GAAATTAA,0.295
13,CCGACAAG,-0.0166
14,CATAGAGC,-0.22
15,ACTCGAGT,0.311
16,GGTGCAGA,-0.217
17,GTCTCCTA,-0.194
18,ATATTAAC,0.224
19,GGCTGACA,0.313
20,ATGTGACA,0.281
21,CGATCCCG,-0.265
22,AAGTTGGT,0.252
23,TGTTGCAA,0.228
24,AATATTTG,0.255
25,GACTACGA,-0.0382
26,GGTGGCAA,-0.0998

row,Sequence,PBM E-score
1,AAAATTAG,0.269
2,GATAAGCA,0.154
3,GCGCAGTA,0.149
4,ATTTTCCG,0.304
5,AGTAATCC,0.229
6,CAGCGGCA,-0.0412
7,TTGGTAAA,0.073
8,AAGGCACA,-0.0665
9,ACAAATAC,0.271
10,ATCGCGAT,0.237
11,CCCCTAAC,-0.15
12,ACACCAAC,-0.0461
13,AATTATCG,0.247
14,GCGTCGAA,0.116
15,AATAACGG,0.253
16,ACAACTAT,0.0919
17,AGAGTGTC,0.198
18,ACCAACGT,0.0535
19,AAAATGGG,-0.157
20,AGTCAGGG,-0.148
21,ACATAATC,0.309
